The values that follow come from PubChem BioAssay AID485313 (National Center for Advancing Translational Sciences (NCATS), 2010).

Among all 320,000 compounds or so, about 7,600 (2.4%) were called active. Entries that show only a call come without a potency. Roughly 3% stayed inconclusive and do not appear here. The call rests on the fitted dose curve; in most records, active means well fitted activation curve with a large enough effect; inconclusive means small, poorly fitted or top-dose-only effect; inactive means no such curve, though single readings can be large or run the other way. This excerpt belongs to a sample that is enriched for actives.
Potency means the concentration at half of the fitted maximal effect.

The assay in a line: qHTS Assay for NPC1 Promoter Activators. Further: nearly all actives have a fitted effect of over 60% in size.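 On activation: reporter is driven by a mutant NPC1 promoter.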 Conditions: Huh7 NPC1 promoter luciferase reporter, 24 h; series mostly up to 9.22 µM. The method in brief:
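In 1536-well qHTS, Huh7 cells harboring an NPC1 promoter–luciferase construct received compound for 24 h; activation was quantified by luminescence following luciferase reagent addition.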
(Quantitative high-throughput screening tests each substance at several concentrations.)
`COc1ccc(N2CCN(C(=O)c3ccc4c(Cl)c5c(nc4c3)CCCC5)CC2)cc1`: the Potency result is “inactive”.
With `COc1ccc(C(=O)Nc2nc(-c3ccc(S(=O)(=O)N4CCOCC4)cc3)cs2)cc1`, the Potency entry is “inactive”.
In the case of `COC(=O)c1ccc(COC(=O)CNC(=O)c2cccc(OC)c2)o1` it was “inactive”.
Regarding `COc1ccc(OC)c(S(=O)(=O)Nc2c(C)nn(C)c2C)c1`, the Potency entry is “inactive”.
In the case of `Cc1ccc(C)c(NC(=O)COC(=O)CSc2ccccc2)c1` it was “inactive”.
The result for `O=C(O[C@@H]1[C@H](Cc2ccccc2)NS(=O)(=O)[C@H]2C[C@@H]3C=C[C@]12O3)c1ccccc1Br` reads “inactive”; that for `O=C(Nc1ccc2c(c1)OCCO2)C1CCCC1`, “inactive”; that for `CCCCN1C(=O)C(=O)N(CC(=O)Nc2cccc(C(C)=O)c2)C1=O`, “inactive”.
Turning to `COc1ccc(NC(=O)Nc2ccc3nsnc3c2)cc1`, the Potency was 1.78 µM (active).
In the case of `Nc1nnc(SCC(=O)NCC(=O)Nc2ccc(F)c(F)c2F)s1` it was “inactive”; in that of `CN(c1ccccc1)S(=O)(=O)c1cccc(NC(=O)Cc2ccc(Cl)cc2)c1`, “inactive”; in that of `Cc1c(C)c(C)c(S(=O)(=O)N2CCC3(CC2)OCCO3)c(C)c1C`, “inactive”.
With `Cc1ccc2cc3cc(C(=O)N4CCCCCC4)oc3nc2c1`, the Potency was 1.12 µM (active).
The result for `Cc1ccn2cc(C(=O)NC3CCN(Cc4ccccc4)CC3)nc2c1` reads “inactive”.
In the case of `CCOc1ccc(OCC(=O)OC(C)C(=O)NC2CCCCC2C)cc1` (stereo not drawn) it was “inactive”; in that of `O=C(Nc1nc(-c2ccc(-c3ccccc3)cc2)cs1)c1cnccn1`, “inactive”.
In the case of `O=C(Nc1ccc2c(c1)OCCO2)c1cnccn1` it was 2.82 µM (active).
For the compound `O=C(OCc1ccc([N+](=O)[O-])cc1)c1ccccn1`, the Potency result is “inactive”.
As to `CN1CCN(c2ccc(NC(=O)c3cc(Cl)c4c(c3)OCCO4)cc2)CC1`, the Potency entry is “inactive”.
The result for `O=C(COC(=O)CNC(=O)C1CCCCC1)Nc1cccc(F)c1` reads “inactive”; that for `O=C(c1cnn(-c2ccc(Cl)cc2)c1)c1ccccc1O`, 3.55 µM (active); that for `O=C(CCN1c2ccccc2Sc2ccccc21)Nc1ccccc1`, “inactive”.
In the case of `CCC(=O)c1ccc(OCC(=O)OCC(=O)N2CCc3ccccc3C2)cc1` it was “inactive”.
In the case of `CN(CC(=O)Nc1ccc(Cl)cc1)C(=O)c1ccc(COc2ccccc2)cc1` it was “inactive”; in that of `COc1ccc(C(C)(C)C)cc1NC(=O)CCN1C(=O)C2CCCCC2C1=O` (stereo not drawn), “inactive”; in that of `COc1ccccc1C(CNC(=O)c1ccc(C)c(S(=O)(=O)N2CCCCC2)c1)N(C)C` (stereo not drawn), “inactive”.
With `O=[N+]([O-])c1ccc2oc(-c3cccc(O)c3)nc2c1`, the Potency entry is “inactive”.
Consider `Cn1c(N)c(C(=O)COC(=O)COc2ccc(Cl)cc2)c(=O)n(C)c1=O`, for which the Potency result is “inactive”.
For the compound `NC(=O)Cc1ccc2sc(-c3ccccc3)nc2c1`, the Potency was 3.55 µM (active).
In the case of `OC(c1nc2ccccc2[nH]1)C(O)C(O)C(O)c1nc2ccccc2[nH]1` (stereo not drawn), the Potency entry was “inactive”.
The result for `Cc1nc2ccc(NC(=O)C(F)(F)F)cc2o1` reads “inactive”.
For `O=C(c1ccc(F)cc1)N1CCC(n2nnc3ccccc32)CC1`, the Potency was 4.47 µM (active).
The result for `CCOC(=O)c1sc(N)c(C#N)c1COC(=O)C1=COCCO1` reads “inactive”.
For `COCCN1CCN(C(=O)c2cc(COc3ccc(F)cc3Cl)on2)CC1`, the Potency result is “inactive”.
On to `CC[C@@H]1Cc2cc(O)ccc2C2=C1c1ccc(O)cc1C[C@H]2CC`, for which the Potency entry was “inactive”.
On to `CCC(=O)NC(=Nc1nc2ccccc2s1)NC(=O)CC`, for which the Potency is 1.26 µM (active).
`O=C(Nc1ccc(Cl)cc1)c1ccsn1`: the Potency was 3.16 µM (active).
With `CCOC(=O)CC1(NC(=O)c2cc(COc3cncc(Cl)c3)on2)CCCCC1`, the Potency entry was “inactive”.
For `O=C(c1ccccc1)N1CCN(C(=O)N2CCCCC2)CC1`, the Potency result was “inactive”.
In the case of `Cc1cccc(NS(=O)(=O)c2cccc(C(=O)NNC(=O)c3ccccc3O)c2)c1` it was “inactive”; in that of `COc1ccc(C(=O)CSc2nc(C)cc(C)n2)cc1[N+](=O)[O-]`, “inactive”; in that of `Cc1ccccc1Nc1nc(-c2cccnc2)cs1`, 1.78 µM (active).
Turning to `COc1cc(OC)cc(-c2nc(=S)n3ccsc3n2)c1`, the Potency result was “inactive”.
The result for `CCN(CC)C(=O)N(CC)Cc1ccccc1` reads “inactive”.
The result for `Cc1ccc2cc(/C=N/Nc3ccc(C(=O)O)cc3)c(Cl)nc2c1` reads 1.12 µM (active); that for `Cc1ccc(F)cc1NC(=O)c1ccc2c(c1)OCO2`, “inactive”.
Take `NS(=O)(=O)c1ccc(N2C(=O)C3C4CC(C(Br)C4Br)C3C2=O)cc1` (stereo not drawn): the Potency result is “inactive”.
Consider `CCCNC(=O)CCc1c(C)nc2c(c(C)nn2-c2ccc(C)cc2)c1C`, for which the Potency entry was “inactive”.
In the case of `Clc1ccc(-c2cc(-c3ccccn3)on2)c(Cl)c1` it was 0.1 µM (active).
The result for `NS(=O)(=O)c1ccc2nc(NC(=O)CS(=O)(=O)c3ccc(F)cc3)sc2c1` reads “inactive”.
The result for `O=C(NCc1ccc2c(c1)OCO2)c1ccc(Cl)s1` reads “inactive”; that for `N#Cc1ccc(C2N=C(c3ccccc3)NO2)cc1` (stereo not drawn), 1.26 µM (active).
With `CCCCOc1ccc(-c2nnc(-c3ccco3)o2)cc1`, the Potency is 1.58 µM (active).
For the compound `Cc1cccnc1CC(C)NC(=O)c1cc(COc2cncc(Cl)c2)on1` (stereo not drawn), the Potency entry was “inactive”.
The result for `Cc1ccccc1OCCC(=O)OCC(=O)NCCc1ccc(S(N)(=O)=O)cc1` reads “inactive”; that for `COc1cc(CN2CCC(C(N)=O)CC2)ccc1OCc1ccccc1`, 3.98 µM (active).
In the case of `CCC(=O)Nc1ccc(C(=O)NNC(=O)c2ccc(Cl)cc2)cc1` it was “inactive”; in that of `CN(CC(=O)Nc1ccc(Cl)c(C(F)(F)F)c1)C(=O)CCC(=O)c1ccccc1`, “inactive”.
Regarding `CC(=O)NC(c1cccs1)c1cc(Br)c2cccnc2c1O` (stereo not drawn), the Potency result was “inactive”.
On to `O=C(Nc1ccc([N+](=O)[O-])cc1)OCCc1ccccn1`, for which the Potency is 3.55 µM (active).
The result for `COc1ccc(C(=O)OCC(=O)c2cc(C)n(CC3CCCO3)c2C)cc1[N+](=O)[O-]` (stereo not drawn) reads “inactive”; that for `CCC(=O)c1cn(CCOc2ccccc2OC)c2ccccc12`, “inactive”.
Turning to `N/C(=N\OC(=O)Cc1ccc([N+](=O)[O-])cc1)c1ccccn1`, the Potency result was “inactive”.
In the case of `COc1cccc(-c2ccc3c(c2)S(=O)(=O)c2cccc(C(=O)O)c2C3=O)c1OC` it was “inactive”; in that of `O=C(c1cc(-c2ccc(O)cc2)on1)N1CCOCC1`, 0.891 µM (active).
For `O=C(CSc1ncnc2c1nnn2Cc1ccc(F)cc1)NC1CCCC1`, the Potency entry was “inactive”.
Consider `CS(=O)(=O)c1ccc2nc(NC(=O)C3CCCCC3)sc2c1`, for which the Potency result was “inactive”.
The result for `O=C(c1cc(-c2ccc(Cl)cc2)on1)N1CCN(c2ccccc2)CC1` reads “inactive”; that for `CCCCN(C(=O)c1nn(C)c(=O)c2ccccc12)c1c(N)n(CCC)c(=O)[nH]c1=O`, “inactive”.
The result for `O=C1C=C(c2ccnc3cc(Cl)ccc23)C[C@@H](c2ccc3c(c2)OCO3)C1` reads “inactive”.
In the case of `COC(=O)CSc1nnc(-c2cccnc2)o1` it was “inactive”.
Take `COCCCNC(=O)COc1cc(C)c(Cl)c(C)c1`: the Potency entry is “inactive”.
The result for `CN(C(=O)Cn1nnc(-c2ccc(F)cc2)n1)C1CCS(=O)(=O)C1` (stereo not drawn) reads “inactive”.
Regarding `CN(C(=O)COC(=O)CCCc1c[nH]c2ccccc12)c1c(N)n(Cc2ccccc2)c(=O)[nH]c1=O`, the Potency entry is “inactive”.
The result for `CCOc1ccc2nc(NC(=O)c3cc([N+](=O)[O-])ccc3N3CCOCC3)sc2c1` reads “inactive”.
In the case of `Cc1cc(C)nc(N2CCC(C(=O)Nc3ccc4c(c3)OCCO4)CC2)n1`, the Potency entry is “inactive”.
In the case of `CC(C)CN(C(=O)CSc1nncn1C)C1CCS(=O)(=O)C1` (stereo not drawn), the Potency result was “inactive”.
The result for `CC(C)C(=O)Nc1ccc2c(c1)oc1ccccc12` reads 3.55 µM (active).
The result for `CCNC(=O)c1cccc(NC(=O)C2CC(=O)N(CCc3ccccc3)C2)c1` (stereo not drawn) reads “inactive”; that for `Cc1ccc(C)c(OCC(=O)NNC(=O)C2CCC2)c1`, “inactive”.
In the case of `Cc1ccc(Nc2nnc(SC(C)C(=O)NC3CC3)s2)cc1` (stereo not drawn) it was “inactive”.
For the compound `CC1CCCN(C(=O)c2cc(-c3ccco3)nc3ccccc23)C1` (stereo not drawn), the Potency entry is “inactive”.
Take `CC(C(=O)Nc1ccc(S(=O)(=O)N2CCCC2)cc1)N(C)Cc1ccc(F)cc1` (stereo not drawn): the Potency result was “inactive”.
In the case of `CC(=O)c1ccc(NC(=O)c2ccc3c(Cl)c4c(nc3c2)CCCC4)cc1` it was “inactive”; in that of `CC(C)COC(=O)c1ccc(NC(=O)C2C3C=CC(C3)C2C(=O)O)cc1` (stereo not drawn), 2.24 µM (active).
`Cc1nonc1NC(=O)CSc1nc2ccccc2cc1C#N`: the Potency entry was “inactive”.
In the case of `CCCn1c(CCNc2nc(-c3ccc(OC)cc3)cs2)nc2ccccc21`, the Potency result is “inactive”.
In the case of `CCCCN(CC(=O)Nc1cccc(S(=O)(=O)N2CCCC2)c1)Cc1nc2ccccc2c(=O)[nH]1` it was “inactive”; in that of `CC(NC(=O)CSc1nc2c(cc1C#N)CN(C)CC2)c1ccccc1` (stereo not drawn), “inactive”.
Turning to `COC(=O)C1CCN(C(=O)c2cc(=O)[nH]c3ccccc23)CC1`, the Potency result is “inactive”.
Take `Cc1nonc1C1CCCN1C(=O)c1cc(COc2cccc(C(F)(F)F)c2)on1` (stereo not drawn): the Potency entry was “inactive”.
The result for `CCC(=O)Nc1ccc(-c2ccc(N3CCCCC3)nn2)cc1` reads 2.24 µM (active); that for `CC(C(=O)N1CCc2ccccc21)N(C)CC(=O)Nc1ccc(F)cc1` (stereo not drawn), “inactive”; that for `Cn1nc(-c2ccccc2)c(-c2nc(-c3ccc(Cl)cc3)no2)c1Cl`, “inactive”.
As to `NS(=O)(=O)c1ccccc1NC(=O)c1c(O)c2ccccc2[nH]c1=O`, the Potency is 0.562 µM (active).
On to `O=C(Nc1ccc(NC(=O)c2ccco2)c(Cl)c1)c1cccc([N+](=O)[O-])c1`, for which the Potency entry was “inactive”.
`COc1cccc(-c2cc(C(=O)N3CCN(c4ccccc4OC)CC3)no2)c1`: the Potency entry is “inactive”.
The result for `COC(=O)c1cc(Oc2ccc(S(=O)(=O)N3CCOCC3)cc2[N+](=O)[O-])cc(C(=O)OC)c1` reads “inactive”; that for `c1csc(-c2nc(-c3ccncc3)no2)c1`, 3.16 µM (active); that for `c1ccc(-n2nc3ccccc3n2)cc1`, “inactive”.
In the case of `CCCCN(C(=O)c1ccc2ccccc2c1)c1c(N)n(CCCC)c(=O)[nH]c1=O`, the Potency result is “inactive”.
The result for `O=C(/C=C(O)/C=C/c1ccc(O)cc1)/C=C/c1ccc(O)cc1` reads “inactive”; that for `O=C(OCC(=O)N1CCCC1)c1ccc(Cl)nc1`, “inactive”; that for `O=C(CSc1nnnn1C1CCCC1)N1CCCCC1`, 3.55 µM (active).
The result for `COc1cc(OC)cc(C(=O)NCC(=O)N2CCCCCCC2)c1` reads “inactive”; that for `CC(=O)c1ccc(S(=O)(=O)N2CCN(C(=O)/C=C/c3ccc4ccccc4n3)CC2)cc1`, “inactive”; that for `COCc1c(C(=O)OCC(=O)Nc2ccc(OC(F)F)cc2)oc2ccccc12`, “inactive”.
The result for `CCOc1cc(/C=C/C(=O)OCC(=O)NCCN2C(=O)CSC2=O)ccc1OCC(C)C` reads “inactive”.
